KDM5B inh: blocks human KDM5B histone demethylase activity. Q9UGL1. KDM5B demethylase, FDH-coupled NADH fluorescence (FDH is formaldehyde dehydrogenase). Potency, µM (titrated, usually from 57.7 µM), most hits filed as inhibitors. actives 2.6% (n = 220,000). AID 1347165; active means well fitted inhibition curve with a large enough effect; further: 0% is about no effect; nearly all actives have a fitted effect of over 70% in size
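Compound dilutions met 200 nM (final) KDM5BΔAP for 10 min at room temperature before substrate addition. The substrate mix held 12.5 µM H3K4me3 with cofactors 25 µM α-ketoglutarate and 50 µM Fe²⁺. NADH signal gain over 30 min defined activity.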
* marks the source's active call; other numbers are inactive results; i = inactive. This is one part of a sample in which hits are shown more often than they occur. Potency means the concentration at half of the fitted maximal effect.

SMILES	KDM5B inh
O=C(NC1CC1)c1cc(-c2ccccc2F)cc2c1OCCN2Cc1cccnc1	32µM*
O=C1N(CCc2ccccc2)c2ccccc2C12CCN(CC1CC1)C2 (centres undefined)	i
CCNC(=O)N1CCCC(c2noc(COc3ccccc3)n2)C1 (centres undefined)	i
COc1ccc(NC(=O)N2CCOC(c3ccc(Cl)cc3)C2)c(C)c1 (centres undefined)	i
COCc1nnc2n1CCC(NC(=O)c1ccc3cc[nH]c3c1)CC2 (centres undefined)	28µM*
COc1cccc(C(=O)N2CCC3(CC2)CC(O)CCO3)c1 (centres undefined)	i
CCCS(=O)(=O)N1CC[C@@H](CC(=O)O)[C@@H](CC2=NCCc3cc(OC)ccc32)C1	32µM*
O=C(NCCCNC(=O)C1CC1)C1CC1	i
COc1ccc(CN(C)C(=O)Cn2nc(C(=O)O)c3ccccc3c2=O)cc1	i
O=C(Nc1ccc(Cl)c(Cl)c1)c1cc2n(n1)CC(c1ccc(Cl)cc1)OC2 (centres undefined)	28µM*
COc1ccc([S+](=O)([O-])c2nnn3c2nc(NC2CC2)c2ccccc23)cc1	89µM*
CC1(C)CC(=O)c2cc(C#N)c(SCc3ccc(Cl)cc3)nc2C1	i
COc1ccccc1-c1cnc(Nc2cccnc2)c2c1CCO2	i
COc1ccc(NC(=O)c2c(-c3ccc(OC)cc3)oc3ccc(OC)cc23)cc1	i
Cc1ccc(C(=O)C2CC2)cc1	i
Cn1cc(CN[C@H]2[C@H](O)[C@H](O)C[C@@H]2c2ccc(N3CCOCC3)nc2)cn1	40µM*
CCOc1cc(OCC)cc(C(=O)Nc2ccc(Br)c(C)n2)c1	i
CS(=O)(=O)NC[C@H]1OC[C@@H](NCc2ccccn2)[C@@H]1O	i
CCc1ccc(S(=O)(=O)N2CCC(n3cnnc3COC)CC2)cc1	i
COCc1ncc(C)n1CCNC(=O)c1ccoc1	i
CC(C)NC(=O)c1ccc(Cn2ccn3nc4c(c3c2=O)CCCC4)cc1	i
C=CCSc1nc2c(c(=O)[nH]c(=O)n2C)n1CCCCCC	i
CN(C)C(=O)CN1CCN(c2nc(-c3ccccc3)nc3ccccc23)CC1	i
CC1(C(=O)NCc2ccc(F)cc2)COCc2cnc(Nc3ccccc3)nc21 (centres undefined)	i
CCC(COC)NC(=O)c1c(C)noc1-c1cc(OC)c(OC)c(OC)c1 (centres undefined)	28µM*
SMILES	KDM5B inh
COc1ccc(-c2cc(-c3ccccc3)nc3c(C)noc23)cc1OC	25µM*
COc1cc(-c2onc(C)c2C(=O)NCC2CCCO2)cc(OC)c1OC (centres undefined)	28µM*
O=C(NCCc1ccc(Cl)cc1)c1nc(-c2cccc(C(F)(F)F)c2)c2cnccn12	32µM*
COCC1CN(C(C)=O)CC12CCN(Cc1ccc(Cl)cc1F)CC2 (centres undefined)	i
COc1ccc(-c2cc(N3CCC(NC(=O)c4ccc(C)c(F)c4)CC3)n[nH]2)cc1	i
COc1ccc(CCNC(=O)C2CCN(C(=O)c3ccccc3C)CC2)cc1	i
CC(C)C(=O)N[C@H]1[C@H](O)[C@H](O)C[C@@H]1c1cccnc1	i
CCc1cccc(NC(=O)CN(C)Cc2ccc(C(F)(F)F)cc2)c1	i
CC(C)Oc1ccc2c(NC(=O)c3ccn(C)n3)nn(CC(F)(F)F)c2c1	i
COc1cc(OC)cc(C(=O)Nc2ccc(N3CCCC3)nc2)c1	i
Cc1ccc(C)c(S(=O)(=O)NCCc2coc(-c3ccccc3)n2)c1	i
O=C(c1ccccc1)C1CCN(c2ncccc2[N+](=O)[O-])CC1	i
COc1ccc2c(c1)c(CN1CCOCCNC(=O)CC1)cn2C(C)C	20µM*
O=C(O)CCCNC(=O)Cn1ccc2ccc(Cl)cc21	i
CCOc1ccc(S(=O)(=O)n2ccnc2)cc1C(C)(C)C	i
CCCCc1cc(C[C@H]2CNCC[C@H]2CC(=O)N(C)Cc2ccccc2)no1	i
Cc1nc(SC(C)c2ccc(F)c(F)c2)sc1CC(N)=O (centres undefined)	i
Cc1ccc2nc(-c3cccc(NC(=O)c4ccc(C#N)cc4F)c3)oc2c1	i
Cn1c(=O)c2c(ncn2CC(COCc2ccccc2F)OCc2ccccc2F)n(C)c1=O (centres undefined)	i
CCC(C)NC(=S)N(C)N (centres undefined)	i
CC1=C[C@@H](CNC(=O)CCCC(=O)O)[C@H](C(C)C)C[C@H]1Cc1nc2ccc(C)cc2[nH]1	i
Cn1c(=O)[nH]c(=O)c2c1nc(SCC(N)=O)n2CCc1ccccc1	i
CC(C)Cc1nc2nccc(-c3ccco3)n2n1	25µM*
COc1cccc(Cl)c1-c1nccc2c(=O)cc(N(C)C)oc12	i
Cn1ncc2c(NCCc3cn4ccccc4n3)nc(C3CCCC3)nc21	20µM*
